The values that follow come from PubChem BioAssay (NCI).

This is part of a sample that, as a whole, favours compounds with a hit. Of some 83,000 tested, about 20% had one in any assay.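 How to read the values: 0–100, growth inhibition (40 = 60% inhibited); 0, no net growth; -100 to 0, cell death (-40 = 40% of starting cells died; -100 = all dead).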 Values without a mark were called inactive. Calls of active or inactive are those of the source. How the source made its calls: active means growth percent below 10; inactive means the rest.

The test system of this test is HL-60(TB) leukemia. Briefly: NCI-60 one-dose screen, 48 h (100 = growth as untreated, 0 = no growth, -100 = all killed). The note with it: 10 µM unless noted.
As for `Clc1ccccc1CNc1c2ccccc2nc2ccccc12`, the growth was 13.6%.

Regarding `O=C1OCC2=C1C(c1cccc(Br)c1)c1cc3c(cc1N2CCO)CCC3` (stereo not given), the growth is -25.5% (active).

On to `Brc1ccc(SSc2ccc(Br)cc2)cc1`, for which the growth was 70.9%.

Take `CCOc1cccc(/C=N/NC(=O)C(=O)Nc2cccc(C(F)(F)F)c2)c1O`: the growth was 11.2%.

In the case of `C#CCOc1cccc(Nc2ncnc3c2ncn3C2CCN(C(=O)CCl)C2)c1` (stereo not given), the growth was -56.3% (active).

Regarding `Nc1nc(Nc2ccccc2SSc2ccccc2Nc2nc(N)nc(-c3cccc(Cl)c3)n2)nc(-c2cccc(Cl)c2)n1`, the growth was 99.3%.

`O=C(Nc1ccccc1)Nc1ccc(Nc2ncnc3sc4c(c23)CCCC4)cc1`: the growth is 97%.

Turning to `O=C(Nc1ccc2[nH]c3ccccc3c2c1)c1ccccc1Cl`, the growth is 9.41% (active).

Regarding `O=c1[nH]ccc2nc(N3CCC(O)CC3)nc(Nc3cccc(C(F)(F)F)c3)c12`, the growth was 29.6%.

As for `COc1cc2cc3c(=O)n4c(cc5cc(OC)ncc54)c(=O)n3c2cn1`, the growth was 89.3%.

As to `NC1=CC(=O)C(=O)c2cccnc21`, the growth was 106%.

With `COc1ccc(C(=O)COc2ccc(/C=C3\Oc4ccc(OC)cc4C3=O)cc2)cc1`, the growth is 94.1%.

Take `COc1ccc2c(c1)N(CCO)C1=C(C(=O)OC1)C2c1cccc(F)c1` (stereo not given): the growth was -22.7% (active).

For `CN(C)c1ccc(C2Nc3ccccc3-n3cccc32)cc1` (stereo not given), the growth was 123%.

`CCCCCCCCCCCCCCCC1=NCC[N+]1(CCO)CCO`: the growth is 44.9%.

Turning to `COc1cc(-c2cc3cc(O)ccc3oc2=O)cc(OC)c1OC`, the growth is 85%.

For the compound `CCN(CC)CCN1C(=O)c2c(c3c4ccccc4[nH]c3c3ccc4ccccc4c23)C1=O`, the growth is -23.7% (active).

`C#CCOc1cccc(Nc2ncnc3c(NC(=O)CCl)cccc23)c1`: the growth is -59.1% (active).

Regarding `CN(C)CCCn1c2c(c3ccc(-c4ccn[nH]4)cc3c1=O)C(=O)c1ccccc1-2`, the growth is -7.99% (active).

In the case of `CC([C@H]1CCC2C3CCC4C[C@@H](NC=O)CC[C@]4(C)C3CC[C@@]21C)N(C)C` (stereo not given in full), the growth was -61.1% (active).

Consider `COc1cc(NN=C(c2ccc(O)cc2)c2ccc(O)cc2)c([N+](=O)[O-])cc1[N+](=O)[O-]`, for which the growth is 133%.

With `C(=N\Nc1ncc(-c2cc3cc4c(cc3o2)OCO4)s1)/c1ccco1`, the growth was 16.2%.

On to `CCCc1n(Cc2ccc3ccccc3n2)cc[n+]1Cc1ccc2ccccc2n1`, for which the growth is -31.2% (active).

As to `O=[N+]([O-])c1ccc(/C(=C/c2ccccc2)[n+]2ccccc2)cc1`, the growth is 110%.

For the compound `Cc1cn(-c2cc(NC(=O)c3ccc(C)c(Nc4nccc(-c5cnccn5)n4)c3)cc(C(F)(F)F)c2)cn1`, the growth is 33.4%.

Regarding `COc1ccc(-c2nc(SC(C)C)nc(NNC(N)=S)c2C#N)cc1`, the growth is 14.3%.

Consider `CC(=O)NCc1cc(C)c(C)cc1C`, for which the growth is 99.2%.

`Cc1cccc(/C=N/n2c(-c3ccc(Cl)cc3)nc3c(Br)cc(Br)cc3c2=O)c1`: the growth is 70.8%.

`C/C1=C\CC[C@@]2(C)O[C@H]2[C@H]2OC(=O)C(CN3CCN(CC4C(=O)O[C@H]5[C@H]4CC/C(C)=C/CC[C@@]4(C)O[C@@H]54)CC3)[C@@H]2CC1` (stereo not given in full): the growth is 98.7%.

For `COc1ccc2nc(Cl)c(Cn3nnc(Cc4ccccc4)n3)cc2c1`, the growth was 56.6%.

Take `FC(F)(F)Oc1cccc(-c2cnc3ccc(-c4ccncc4)nn23)c1`: the growth is -19.3% (active).

Regarding `COc1ccc2nc(-c3ccc(Cl)cc3)cc(C(=O)N3N=C(c4ccc(N)cc4)CC3c3ccccc3)c2c1` (stereo not given), the growth is -1.6% (active).

As for `CCCc1cc(=O)oc2c3c(c4c(c12)OC(C)(C)CC4)OC(C)[C@H](C)[C@@H]3O` (stereo not given in full), the growth is 109%.

Take `NC(=S)N/N=C/c1ccc(OC(=O)COc2ccccc2)cn1`: the growth was 35.3%.

Regarding `CC1(/C=C/c2ccc(-c3ccccc3)cc2)CCn2cnc3ncnc(c32)N1O` (stereo not given), the growth was 2.02% (active).

With `COc1ccc2c(c1)Nc1ccccc1S2`, the growth is 102%.

Turning to `CCN(CC)c1ccc(C(O)C2=CC(=O)c3ccccc3C2=O)cc1` (stereo not given), the growth is -1.99% (active).

As for `O=C(NCCNC(c1ccccc1)C(NCCNC(=O)c1ccccc1)c1ccccc1)c1ccccc1` (stereo not given), the growth is 68.3%.

As to `CCCN(CCC)CCCNC(=O)c1cc2c(-c3ccc(OC)c(OC)c3)nn(C)c2s1`, the growth is -13.4% (active).

Regarding `O=C1CSC(c2c(F)cccc2Cl)N1NC(=O)C(O)(c1ccccc1)c1ccccc1` (stereo not given), the growth is 98.3%.
